Test results as given in PubChem BioAssay (NCATS).
Records with an inconclusive call do not appear. Calls of active or inactive are those of the source. The call rests on the fitted dose curve; in most records, active means well fitted curve in the direction sought with a large enough effect; inconclusive means small, poorly fitted or top-dose-only effect, or another doubt; inactive means no such curve, though single readings can be large; an effect the other way counts as inactive or inconclusive.

Tests used:
[1] = target: Thioredoxin reductase 1, cytoplasmic (Rattus norvegicus) (UniProt O89049); experiment: qHTS Assay for Substrates of Mammalian Selenoprotein Thioredoxin Reductase 1 (TrxR1) (AID 488772);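 further: NADPH fluorescence in the first read after selenite addition and not the 8 min delta; series mostly up to about 57 µM; a drop in NADPH fluorescence below the no-compound background marks a TrxR1 substrate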
Thioredoxin reductase 1, cytoplasmic (Rattus norvegicus), sequence (O89049 whole entry, looked up): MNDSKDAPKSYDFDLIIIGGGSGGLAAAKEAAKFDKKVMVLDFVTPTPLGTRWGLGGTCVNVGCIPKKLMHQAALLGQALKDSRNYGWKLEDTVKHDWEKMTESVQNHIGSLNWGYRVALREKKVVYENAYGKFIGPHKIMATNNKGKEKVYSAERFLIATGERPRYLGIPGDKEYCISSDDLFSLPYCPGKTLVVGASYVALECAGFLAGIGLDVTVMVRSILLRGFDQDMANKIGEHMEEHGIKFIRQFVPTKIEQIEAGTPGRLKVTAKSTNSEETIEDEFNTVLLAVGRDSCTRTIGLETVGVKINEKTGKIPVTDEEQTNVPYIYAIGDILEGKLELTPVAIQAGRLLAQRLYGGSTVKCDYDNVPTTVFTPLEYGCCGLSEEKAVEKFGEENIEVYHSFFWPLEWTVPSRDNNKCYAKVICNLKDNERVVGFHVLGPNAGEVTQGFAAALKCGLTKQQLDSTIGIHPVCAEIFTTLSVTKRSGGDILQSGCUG
Summary of the method: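 Quantitative HTS in Tris-HCl buffer at pH 7.5 with EDTA and Tween-20, using rat TrxR1, 400 uM NADPH and 400 uM selenite (final). A fall in initial NADPH fluorescence relative to background marked substrate behaviour.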

[2] = target: Thioredoxin reductase 1, cytoplasmic (Rattus norvegicus) (UniProt O89049); experiment: qHTS Assay for Inhibitors of Mammalian Selenoprotein Thioredoxin Reductase 1 (TrxR1) (AID 488773);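 further: drop in NADPH fluorescence over an 8 min run after selenite addition; series mostly up to about 57 µM; nearly all actives have a fitted effect of over 40% in size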
Summary of the method: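 Steps: enzyme (90 nM) plus NADPH (400 uM final), 5 min at ~22 deg C; compound added, 15 min; selenite (400 uM final) added; fluorescence followed for 8 min. Concentration-response curves derived from the normalized delta values.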

[3] = target: Flap endonuclease 1 (Homo sapiens) (UniProt P39748); experiment: qHTS Validation Assay for the Inhibitors of Human Flap endonuclease 1 (FEN1) (AID 488816)
Flap endonuclease 1 (Homo sapiens), sequence (P39748 whole entry, looked up): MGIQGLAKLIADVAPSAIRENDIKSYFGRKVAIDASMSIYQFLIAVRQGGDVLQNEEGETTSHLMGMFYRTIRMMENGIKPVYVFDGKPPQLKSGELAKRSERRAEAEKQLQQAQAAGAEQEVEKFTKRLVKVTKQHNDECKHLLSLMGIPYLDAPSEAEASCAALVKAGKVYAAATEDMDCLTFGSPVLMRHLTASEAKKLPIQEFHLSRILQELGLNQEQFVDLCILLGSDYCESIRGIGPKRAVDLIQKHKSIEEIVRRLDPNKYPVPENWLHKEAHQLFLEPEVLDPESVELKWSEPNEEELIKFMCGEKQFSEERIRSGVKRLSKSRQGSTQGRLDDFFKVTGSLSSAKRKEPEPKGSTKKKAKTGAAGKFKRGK
Summary of the method: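 Readings taken at 0 and 15 min after starting the reaction with 50 nM (final) substrate supplied the signal. Compounds had first sat with 10 nM FEN1 reagent for 15 min at room temperature. Values come from Hill-equation concentration-response fits.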

[4] = target: Chromobox protein homolog 1 (Homo sapiens) (UniProt P83916); experiment: qHTS Validation Assay for Inhibitors of HP1-beta Chromodomain Interactions with Methylated Histone Tails (AID 488953);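 further: loss of AlphaScreen luminescence from HP1-beta binding biotinylated H3K9me3 peptide; series mostly up to about 110 µM; nearly all actives have a fitted effect of over 50% in size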
Chromobox protein homolog 1 (Homo sapiens), sequence (P83916 whole entry, looked up): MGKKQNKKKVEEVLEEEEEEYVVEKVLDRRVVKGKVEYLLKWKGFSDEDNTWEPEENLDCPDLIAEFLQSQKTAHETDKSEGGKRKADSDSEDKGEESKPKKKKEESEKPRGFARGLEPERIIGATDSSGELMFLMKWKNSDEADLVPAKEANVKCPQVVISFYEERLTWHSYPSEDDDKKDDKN
Description: As our understanding of epigenetics expands, it is becoming clear that players in this field are potential targets for drug development. This area of epigenetic therapy has established applications for the treatment of cancer and neurological diseases. We have been involved in this field for a number of years and have performed high-throughput screens to identify the first small molecule inhibitors of protein methyltransferases. These methyltransferases target multiple substrates, and thus regulate many arms of an epigenetic pathway. The methylation of different substrates often generates docking sites for effector proteins that harbor binding domains (chromo, tudor, PHD, MBT and ANK repeats).
It has been proposed that the binding sites generated for different proteins by these post-translational modifcations mediate downstream effects on chromatin. Consistent with this theory, di- and tri-methylation of histone H3K9 facilitates the binding of heterochromatin protein HP1. The HP1 protein harbors a chromodomain that is responsible for the methyl-dependent interaction between HP1 and lysine 9 of histone H3. […]
Low-affinity protein-protein interactions (Kd in the single- to double-digit micromolar range) such as those discussed here have been very difficult to assay by traditional techniques such as fluorescence polarization or fluorescence resonance energy transfer. […]

[5] = target: Methanococcus maripaludis chaperonin (MmCpn) (UniProt Q6LX38); experiment: High-Throughput Screening for Modulators of Cytosolic Chaperonin Activity: MmCpn Primary Screen (AID 488978);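 further: 50 nM MmCpn enzyme hydrolysing 30 µM ATP at 37 °C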
Methanococcus maripaludis chaperonin (MmCpn), sequence (Q6LX38 1-543): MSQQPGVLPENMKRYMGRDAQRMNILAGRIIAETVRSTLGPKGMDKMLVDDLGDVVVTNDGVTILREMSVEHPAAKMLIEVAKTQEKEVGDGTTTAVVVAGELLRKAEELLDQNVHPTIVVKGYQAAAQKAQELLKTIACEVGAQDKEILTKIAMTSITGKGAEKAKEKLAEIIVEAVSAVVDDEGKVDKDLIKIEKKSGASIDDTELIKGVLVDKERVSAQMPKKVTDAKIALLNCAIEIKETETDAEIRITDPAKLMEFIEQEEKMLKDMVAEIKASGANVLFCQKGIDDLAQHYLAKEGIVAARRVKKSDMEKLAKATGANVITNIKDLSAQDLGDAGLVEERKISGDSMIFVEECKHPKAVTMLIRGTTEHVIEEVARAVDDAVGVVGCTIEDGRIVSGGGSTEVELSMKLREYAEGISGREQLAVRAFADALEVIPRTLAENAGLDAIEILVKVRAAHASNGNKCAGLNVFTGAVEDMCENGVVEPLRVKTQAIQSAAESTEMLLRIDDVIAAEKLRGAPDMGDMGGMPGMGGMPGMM
Summary of the method: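 MmCpn at 50 nM final was preincubated 5 min at RT with compound. ATP was then added at 30 uM final for 10 min at 37 C. ADP formed was detected by Transcreener HTRF (665/590 nm).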

[6] = target: M-phase phosphoprotein 8 (Homo sapiens) (UniProt Q99549); experiment: qHTS Validation Assay for Inhibitors for MPP8 Chromodomain Interactions with Methylated Histone Tails (AID 488949); further: top concentration of the series differs between compounds; nearly all actives have a fitted effect of over 55% in size
M-phase phosphoprotein 8 (Homo sapiens), sequence (Q99549 whole entry, looked up): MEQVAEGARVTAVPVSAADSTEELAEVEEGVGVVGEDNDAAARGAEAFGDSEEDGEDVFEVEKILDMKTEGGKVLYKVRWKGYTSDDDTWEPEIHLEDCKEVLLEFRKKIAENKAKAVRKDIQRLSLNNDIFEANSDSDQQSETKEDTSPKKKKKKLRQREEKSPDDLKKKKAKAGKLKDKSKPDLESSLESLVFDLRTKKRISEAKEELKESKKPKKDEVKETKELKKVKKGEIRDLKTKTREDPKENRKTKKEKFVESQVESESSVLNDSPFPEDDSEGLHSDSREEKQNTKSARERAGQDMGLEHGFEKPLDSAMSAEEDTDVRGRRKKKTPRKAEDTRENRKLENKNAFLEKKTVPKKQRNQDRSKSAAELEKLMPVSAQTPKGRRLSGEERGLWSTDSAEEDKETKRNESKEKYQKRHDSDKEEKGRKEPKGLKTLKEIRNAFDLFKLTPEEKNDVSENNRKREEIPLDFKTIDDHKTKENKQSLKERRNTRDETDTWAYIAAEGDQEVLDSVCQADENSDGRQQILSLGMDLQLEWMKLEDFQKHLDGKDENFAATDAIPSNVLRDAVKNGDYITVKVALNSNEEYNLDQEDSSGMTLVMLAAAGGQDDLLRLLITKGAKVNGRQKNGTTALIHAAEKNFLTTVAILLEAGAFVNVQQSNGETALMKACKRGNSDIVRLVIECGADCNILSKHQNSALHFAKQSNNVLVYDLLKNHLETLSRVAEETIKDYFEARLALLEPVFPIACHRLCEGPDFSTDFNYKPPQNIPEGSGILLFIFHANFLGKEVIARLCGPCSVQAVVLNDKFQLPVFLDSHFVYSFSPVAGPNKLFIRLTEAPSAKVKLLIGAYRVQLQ
Summary of the method: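 MPP8 (50 nM) was pre-bound to 50 nM biotinylated H3(1-18)K9me3 peptide in PBS pH 7.4 with 0.01% Tween-20. Compounds were then added for 30 min at room temperature, and complex disruption was read by AlphaScreen with streptavidin donor and nickel-chelate acceptor beads.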

[7] = Quantitative high throughput screen for delayed death inhibitors of the malarial parasite plastid, 96 hour incubation (AID 488745);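 further: luciferase-expressing P. falciparum in erythrocytes at 2% hematocrit and 0.1% parasitemia; series mostly up to about 29 µM; nearly all actives have a fitted effect of over 70% in size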
Summary of the method: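 Growth of reporter-bearing P. falciparum in red cells is measured after 96 h with compound, covering two erythrocytic cycles. Luminescence from the integrated luciferase serves as the growth signal.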

[8] = Quantitative high throughput screen for delayed death inhibitors of the malarial parasite plastid, 48 hour incubation (AID 488752); further: nearly all actives have a fitted effect of over 65% in size
Summary of the method: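 One parasite generation (48 h, 37 C, 5% CO2) of luciferase-reporter P. falciparum in erythrocytes is run with test compound; decreased luminescence indicates inhibited growth.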

[9] = target: Transient receptor potential cation channel subfamily V member 1 (Homo sapiens) (UniProt Q8NER1); experiment: HTS Assay for Compounds that Act as Enhancers of the Vanilloid Receptor 1 (AID 488979)
Transient receptor potential cation channel subfamily V member 1 (Homo sapiens), sequence (Q8NER1 whole entry, looked up): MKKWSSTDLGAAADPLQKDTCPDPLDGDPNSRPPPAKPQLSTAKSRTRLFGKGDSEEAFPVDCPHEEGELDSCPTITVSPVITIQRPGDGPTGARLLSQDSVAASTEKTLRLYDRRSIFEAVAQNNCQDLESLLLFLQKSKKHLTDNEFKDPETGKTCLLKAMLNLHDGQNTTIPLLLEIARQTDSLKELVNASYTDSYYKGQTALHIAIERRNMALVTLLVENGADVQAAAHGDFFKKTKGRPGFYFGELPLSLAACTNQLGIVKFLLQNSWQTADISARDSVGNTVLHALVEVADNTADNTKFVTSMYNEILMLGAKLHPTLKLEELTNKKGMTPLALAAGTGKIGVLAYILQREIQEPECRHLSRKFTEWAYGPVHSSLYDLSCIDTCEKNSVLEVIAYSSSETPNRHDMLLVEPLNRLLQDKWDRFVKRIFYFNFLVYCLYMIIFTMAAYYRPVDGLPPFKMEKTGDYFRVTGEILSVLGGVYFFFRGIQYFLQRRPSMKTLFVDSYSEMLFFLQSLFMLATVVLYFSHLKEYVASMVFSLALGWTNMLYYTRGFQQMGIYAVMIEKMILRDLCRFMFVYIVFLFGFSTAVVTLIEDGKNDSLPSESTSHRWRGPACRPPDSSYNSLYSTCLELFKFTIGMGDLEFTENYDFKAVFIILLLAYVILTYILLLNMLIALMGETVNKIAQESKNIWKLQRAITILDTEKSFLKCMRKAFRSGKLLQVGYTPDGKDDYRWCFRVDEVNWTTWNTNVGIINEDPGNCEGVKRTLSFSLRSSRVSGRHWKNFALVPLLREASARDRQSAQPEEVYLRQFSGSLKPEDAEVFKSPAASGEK
Summary of the method: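 Calcium influx kinetics via Fluo-8 (480/520 nm) in TRPV1-expressing cells, 2000/well cultured overnight at 35.5C. Compound-alone read 3 min (agonist phase), followed by EC20 capsaicin challenge for 2 min (enhancer phase).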

[10] = target: ATP-dependent 6-phosphofructokinase (Trypanosoma brucei brucei) (UniProt O15648); experiment: qHTS Validation Assay to Find Inhibitors of T. brucei phosphofructokinase (AID 485368)
ATP-dependent 6-phosphofructokinase (Trypanosoma brucei brucei), sequence (O15648 whole entry, looked up): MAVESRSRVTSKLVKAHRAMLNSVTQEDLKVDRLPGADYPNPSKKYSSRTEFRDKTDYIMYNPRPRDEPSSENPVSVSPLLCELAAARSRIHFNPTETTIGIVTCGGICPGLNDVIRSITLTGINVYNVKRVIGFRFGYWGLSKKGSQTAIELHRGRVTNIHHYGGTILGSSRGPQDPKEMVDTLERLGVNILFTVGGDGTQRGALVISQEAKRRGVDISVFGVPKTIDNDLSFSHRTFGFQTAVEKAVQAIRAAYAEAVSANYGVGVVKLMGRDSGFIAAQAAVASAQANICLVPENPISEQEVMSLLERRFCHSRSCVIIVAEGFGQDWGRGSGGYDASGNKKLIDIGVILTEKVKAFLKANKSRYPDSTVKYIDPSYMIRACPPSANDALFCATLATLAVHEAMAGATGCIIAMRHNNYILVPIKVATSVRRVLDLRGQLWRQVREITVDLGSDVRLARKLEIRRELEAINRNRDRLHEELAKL
Description: NIH Molecular Libraries Probe Production Network [MLPCN]
NIH Chemical Genomics Center [NCGC]
PI Name: Malcolm Walkinshaw, University of Edinburgh
Various species of the protozoan family Trypanosomatidae are responsible for a range of serious human diseases in tropical and subtropical areas of the world. […] Many of the disorders caused by trypanosomatids are fatal if left untreated, but most currently used drugs are inefficient and toxic. […]
The goal of this screen is to find small-molecule inhibitors of T. brucei PFK using a biochemical assay that measures PFK activity as a function of ADP production. A luminescence-based assay for T. brucei PFK activity has been developed which uses luciferase to detect production of ADP. […] To directly measure the ADP product of the PFK reaction, we used the ADP-Glo detection kit (Promega), which utilizes two separate reactions to 1) deplete all remaining uncatalyzed ATP and 2) convert all remaining ADP to ATP, which is then detected through a traditional luciferase-coupled reaction. […]
Substrate buffer was dispensed into white, solid 1536-well plates at 3uL/well in 0.1M triethanolamine (TEA) buffer, pH 8.0, containing final concentrations of 5 mM MgCl2, 0.01% Tween20, 0.5 mM fructose-6-phosphate (F6P) and 0.1mM ATP. […] The plates were measured on a ViewLux plate reader for luminescent signal using a clear filter with a one second exposure. […]

Measured: outcome

COc1ccc2cc([S+]([O-])Cc3ncc(C)c(OC)c3C)nc2c1
inactive: [1] | [2] | [3] | [4] | [5]

CN[C@H](CC(C)C)C(=O)N[C@H]1C(=O)N[C@@H](CC(N)=O)C(=O)N[C@@H]2C(=O)N[C@H]3C(=O)N[C@H](C(=O)N[C@H](C(=O)O)c4cc(O)cc(O)c4-c4cc3ccc4O)[C@H](O)c3ccc(c(Cl)c3)Oc3cc2cc(c3O[C@@H]2O[C@H](CO)[C@@H](O)[C@H](O)[C@@H]2O[C@H]2C[C@](C)(N)[C@H](O)[C@H](C)O2)Oc2ccc(cc2Cl)[C@H]1O
inactive: [1] | [2] | [6] | [5]

N=c1ccn2c(n1)O[C@H]1[C@@H](O)[C@@H](CO)O[C@H]12
inactive: [7] | [8] | [6] | [9]

O=c1[nH]c(=O)n([C@H]2C[C@@H](O)[C@@H](CO)O2)cc1C=CBr
not listed: [7] | [8] | [9]
inactive: all other assays above
